D2 PAM-1 = positive allosteric modulators of human D2 dopamine receptor; DiscoveRx D2 beta-arrestin cells, luminescence, 90 min; 100% = 57 uM dopamine signal; potentiation, % (test concentration not listed); actives 0.23% (n = 360,000); in the data active means potentiation above about 50%
Target sequence (P14416 whole entry, looked up): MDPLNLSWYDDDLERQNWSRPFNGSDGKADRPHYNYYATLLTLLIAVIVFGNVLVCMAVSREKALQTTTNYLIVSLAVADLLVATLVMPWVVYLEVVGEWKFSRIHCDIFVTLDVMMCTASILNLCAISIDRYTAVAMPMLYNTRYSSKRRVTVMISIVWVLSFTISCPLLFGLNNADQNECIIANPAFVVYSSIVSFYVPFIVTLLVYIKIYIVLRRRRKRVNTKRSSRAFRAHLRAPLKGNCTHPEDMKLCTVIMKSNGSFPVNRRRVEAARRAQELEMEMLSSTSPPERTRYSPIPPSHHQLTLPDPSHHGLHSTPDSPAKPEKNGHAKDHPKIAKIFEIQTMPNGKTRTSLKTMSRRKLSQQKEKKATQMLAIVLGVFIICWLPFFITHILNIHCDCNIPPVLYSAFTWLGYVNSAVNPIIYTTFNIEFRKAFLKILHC
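PathHunter D2 cells, attached overnight at 37 deg C, received compound in DMSO plus dopamine at EC20 (50 nM final) for 90 min at 37 deg C. Beta-arrestin recruitment was read as luminescence after 1 h with detection reagent at ambient temperature.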
D2 ag-1 = agonists of human D2 dopamine receptor (beta-arrestin); P14416; DiscoveRx PathHunter D2 beta-arrestin, luminescence, 90 min; 100% = 57 uM dopamine signal; activation, % (no concentration beside the values); actives 0.084% (n = 360,000); in the data active means activation above about 40%
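Agonist mode: compounds alone added to overnight-plated D2 PathHunter cells for 90 min at 37 C, with 57 uM final dopamine (EC100) defining full response. Beta-arrestin recruitment detected by chemiluminescent reagent, read after 1 h at ambient temperature.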
D2 antag = antagonists of human D2 dopamine receptor; AID 485344; P14416; HEK293 TREx D2 cells, calcium flux, dopamine EC80; inhibition, % at 10 µM; actives 2% (n = 340,000); in the data active means inhibition above about 30%; inactive means below that, where a call was filed
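Cells plated overnight at 30 C with tetracycline; no-wash calcium dye, 30–90 min RT; 10 s baseline; compound pinned; 180 s read; EC80 dopamine added; another 180 s read.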
D2 PAM-2 = D2 dopamine receptor (human) potentiation. P14416. HEK293 T-REx D2, calcium flux, EC20 dopamine potentiation. potentiation, % at 10 µM. actives 0.34% (n = 340,000). AID 485347;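 active means potentiation over 3 SD above the plate norm, cut at about 30% in these data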
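Potentiation of an EC20 dopamine calcium response measured kinetically over 180 s, after a preceding 180 s compound-only read flagging agonists. Cells: inducible Hek293 Trex D2 line, 4000/well, cultured overnight at 30 C before dye loading.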
D2 ag-2 = D2 dopamine receptor (human) agonism | HEK293 T-REx D2 cells, calcium flux agonist mode | actives 0.53% (n = 340,000) | activation, % at 2 µM | AID 485358;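 active means activation over 3 SD above normal in the single-dose calcium agonist read, cut at about 30% in these data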
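Agonism scored from kinetic calcium signal (1 read/sec, 180 s) following compound pin transfer, after a 10 s baseline. Cells: HEK293 Trex line expressing inducible D2 receptor coupled to calcium, dye-loaded after overnight culture at 30 C.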
A number is an active result; . = inactive; ? = inconclusive; / = not tested or not shown. This is a sample that favours compounds with a hit; in the whole collection about 2.4% have one here.

SMILES	D2 PAM-1	D2 ag-1	D2 antag	D2 PAM-2	D2 ag-2
Nc1cc(C(F)(F)F)ccc1Nc1ccccc1	.	.	67	.	.
Oc1c(Br)cc(Br)cc1-c1nc2ccccc2s1	/	/	/	.	.
COc1ccc(O)c(C(=O)c2cc(C(=O)NCCc3ccccc3)c(=O)n(CCc3ccccc3)c2)c1	69.3	.	.	.	.
O=C(NCc1ccccc1Cl)C(=O)NCC(c1cccs1)S(=O)(=O)c1cccs1 (stereo not given)	/	/	/	.	.
CC(C)NC(=O)CN(Cc1ccc2c(c1)OCO2)C(=O)CCC(=O)Nc1ccccn1	.	.	43	.	.
COc1ccc(C(C)(C)C)cc1NC(=O)COC(=O)CSCc1c(C)noc1C	.	.	36	.	.
CCCCN(C)CCNC(=O)c1cc2c(-c3ccccc3F)nn(C)c2s1	.	.	.	.	32
CN(C)CCC=C1c2ccccc2CCc2ccccc21	.	.	64	.	.
Cc1c(C(=O)NCCN(C)C)oc2ccc(S(=O)(=O)N3CCC4(CC3)OCCO4)cc12	.	.	33.4	/	.
CCN(C/C=C/c1ccccc1OC)Cc1ccccc1	.	.	80	.	.
COc1ccc(CCNc2c(C)c(C)nc3ncnn23)cc1	.	.	.	43.1	.
Cc1nnc(NC(=O)CSCc2cc(=O)c3ccc(C)c(C)c3[nH]2)s1	/	/	/	.	.
COc1cc2c(cc1OC)C(c1cc3cc4c(cc3[nH]c1=O)OCO4)N(C(=O)C1CC1)CC2 (stereo not given)	.	.	32.6	.	.
O=C(NCC(c1ccco1)S(=O)(=O)c1ccc(Cl)cc1)c1ccccc1F (stereo not given)	/	/	/	.	.
Cc1ccc(NC(=S)N(CCCN2CCCC(C)C2)Cc2ccco2)cc1C (stereo not given)	.	.	45.7	.	/
Cc1ccc(S(=O)(=O)Nc2nc3c(s2)C(=O)CC(C)(C)C3)cc1	.	.	.	.	.
COc1ccc(CNC(=O)c2cc3cccc4c3n2CC(C)S4)cc1OC (stereo not given)	/	/	/	.	.
COCCNc1nc(N2CCCCC2)c2cnn(C)c2n1	.	.	.	36	.
C=CCN(CC=C)CCOc1ccccc1F	.	.	.	.	.
COCc1nnc(NC(=O)c2ccc(S(=O)(=O)N3CCCCCC3)cc2)o1	.	.	.	32	.
CC(C)(C)c1ccc(C(=O)O/N=C(\N)c2ccccc2)cc1	.	40	.	.	.
COc1ccc2ccccc2c1CNC(C)CCc1ccccc1 (stereo not given)	.	.	30	.	.
CCC1(C)Cc2nc3sc(C(=O)O)c(N)c3cc2CO1 (stereo not given)	.	.	37	.	.
COc1ccc(F)cc1-c1cc(C(=O)Nc2ccc(NC(C)=O)cc2)[nH]n1	.	.	/	/	/
Cc1ccc(NC(=O)CSc2nc3ccccc3n2CC(=O)N2CCC(C)CC2)cc1C	/	/	/	.	/
SMILES	D2 PAM-1	D2 ag-1	D2 antag	D2 PAM-2	D2 ag-2
CCn1cc(C(=O)NCc2ccc(Cl)cc2)c(=O)c2cc(S(=O)(=O)N(C)C)ccc21	.	.	32.1	.	.
CCC1CCc2sc(C(=O)NC3CCN(Cc4ccccc4)CC3)cc2C1 (stereo not given)	.	.	77	.	.
O=C(c1cc(COc2ccc(F)cc2Cl)on1)N1CC[C@@H]2CCCC[C@H]2C1	.	.	.	.	.
O=C(CCC1CCCCC1)NCCN1C2=NC[C@@H](Cc3ccccc3)N2C[C@H]1Cc1ccc(O)cc1	.	.	50.9	.	.
Cc1cc(OC(C)C(=O)N(Cc2ccc(N(C)C)cc2)Cc2ccco2)ccc1Cl (stereo not given)	/	/	/	.	.
COc1ccccc1N1CCN(CCCCNC(=O)c2ccc3ccccc3c2)CC1	/	/	75	/	/
COc1ccc(Nc2cc3n(c(=O)n2)CCc2cc(OC)c(OC)cc2-3)cc1	.	.	.	.	.
Cc1ccc(/C=C/C(=O)c2ccc([N+](=O)[O-])o2)cc1	54	.	.	.	.
CCOC(=O)c1ccc(NC(=S)N(CCCN2CCCC2)Cc2cccs2)cc1	.	.	.	.	.
CC(C)OCCCNC(=O)Cc1ccc(F)cc1	.	.	57.1	.	.
Cc1cc(C(=O)O[C@H]2[C@H](C)NS(=O)(=O)[C@H]3C[C@@H]4C=C[C@]23O4)cc([N+](=O)[O-])c1	.	.	.	.	.
COc1ccc(Cl)cc1NC(=S)NCCc1ccc(S(N)(=O)=O)cc1	.	.	.	.	.
Cn1c(CCC(=O)O)nc2cc(S(=O)(=O)N3CCCCC3)ccc21	.	.	32.5	.	.
Cc1ccc(C2CC2/C(=N/O)c2ccc(F)cc2)cc1 (stereo not given)	.	.	34	.	.
COc1ccc(CNC(=O)c2cc3ccccn3n2)cc1OC	/	/	/	.	.
CC(Cc1ccco1)NC(=O)c1ccc(C(F)(F)F)cc1 (stereo not given)	.	.	32	.	.
O=C(NCCNC1CCC(c2ccccc2)CC1)c1ccc(F)cc1 (stereo not given)	.	.	84.6	.	.
O=C(NC1=NCCS1)c1cccc(S(=O)(=O)N2CCOCC2)c1	.	.	34	.	.
CCc1ccc(NC(=O)Cn2c(=O)n(CC3CCCO3)c(=O)c3cc(OC)c(OC)cc32)cc1 (stereo not given)	/	/	/	.	/
CN(C)c1ccc(C(=O)NCc2ccc3c(c2)CCN3C(=O)c2ccccc2)cc1	/	/	/	.	.
CCOC(=O)c1cc(-c2ccc(OC)cc2)n(CCC(=O)Nc2cccc(C(C)=O)c2)c1C	/	/	/	.	.
COc1ccc(NC(=O)c2cc3c(=O)n(Cc4ccco4)ccc3nc2C)c(OC)c1	/	/	/	/	.
CC(C)(C)CC(C)(C)N=C1NS(=O)(=O)c2cc([N+](=O)[O-])ccc21	.	?	.	.	.
CC(C)OC(=O)C1C(=O)CC(C)(O)C(C(=O)OC(C)C)C1c1cccc(O)c1 (stereo not given)	.	.	31.8	.	.
COc1ccccc1/C=C/CN1CCN(Cc2ccc(C)o2)C(CCO)C1 (stereo not given)	.	.	49.2	.	.
Cc1cc(NC(=O)CSc2nc(-c3cccc(F)c3)nc3c2c(=O)n(C)c(=O)n3C)no1	/	/	/	.	/
Cc1ccc(CN2C(=O)C(=O)N(CC(N)=O)C2=O)cc1	.	.	.	.	.
COc1cc(NS(=O)(=O)c2ccc(C)cc2)c2ncccc2c1	.	.	.	54	.
COc1cc(/C=C2\SC(c3ccc(C)cc3)=NC2=O)ccc1O	.	.	32	.	.

Screens deposited in PubChem BioAssay by National Center for Advancing Translational Sciences (NCATS).
